Screens as filed in PubChem BioAssay.
Giardia kill: kills Giardia lamblia; Giardia lamblia trophozoite viability; activity change, % at 7.66 µM, hits read low; 0.15% of 340,000 active; AID 540267; in the data active = activity change below about -80%; inconclusive = between about -30% and that limit;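 also: parasites exposed to compound for two days anaerobically before the ATP read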
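Compounds were tested on trophozoites seeded at 100 cells/well and held 48 hrs at 37 deg C anaerobically. An ATP-based luminescent kit measured the remaining live cells.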
Nrf2 inh: blocks Nrf2 signaling | A549 ARE-Fluc reporter, luciferase luminescence, 18-24 h | Potency, µM (titrated, usually from 46 µM), for inactives: at the top dose activity change, negative = inhibition, most hits filed as inhibitors | 2.1% of 360,000 active; also: potency is read from the fitted curve at half-maximal effect; nearly all actives have a fitted effect of over 60% in size
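A549 ARE_Fluc cells, 5000/well, 5% FBS OPTI-MEM; compounds in dose-response, 18-24 h at 37 °C/5% CO2; CellTiter-Fluor viability read (Ex 405/Em 525), then BugLite luciferase luminescence = Nrf2 activity.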
KB-3-1 cytotox: kills parental KB-3-1 adenocarcinoma cells. KB-3-1 viability, CellTiter-Glo ATP luminescence, 72 h. Potency, µM (series often up to 46.1 µM), hits mostly cytotoxic. 1.4% of 400,000 active; also: potency is read from the fitted curve at half-maximal effect; nearly all actives have a fitted effect of over 60% in size
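72 h, 37 °C compound treatment of KB-3-1 parental cells; CellTiter-Glo added, 10 min, luminescence read. Data corrected against DMSO-only plates and normalized before curve fitting.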
KB-V1 cytotox: KB-V1 MDR subline cytotoxicity; KB-V1 MDR cells viability, CellTiter-Glo, 72 h; Potency, µM (series often up to 46.1 µM), usual class: cytotoxic; 3.4% of 400,000 active; AID 1347076; also: potency is read from the fitted curve at half-maximal effect; nearly all actives have a fitted effect of over 60% in size
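Following 72 h at 37 degrees C with compound, KB-V1 cell viability was read by CellTiter-Glo luminescence, medium being phenol-red-free DMEM plus 10% FBS; concentration-response parameters came from normalized, curve-fitted qHTS data.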
A549 viability: kills or reduces viability of A549 cells in Nrf2 counter-screen; A549 ARE-Fluc cells, CellTiter-Fluor viability, 18-24 h; Potency, µM (series often up to 46 µM), inactives show top-dose activity change, negative = cytotoxicity, most hits filed as inhibitors; 0.16% of 390,000 active; AID 504648; also: potency is read from the fitted curve at half-maximal effect
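A549 ARE_Fluc cells in 5% FBS OPTI-MEM were exposed to compounds in concentration-response for 18-24 h at 37 deg C. Viability was read by CellTiter-Fluor fluorescence (Ex 405/Em 525) after 30 min, before the luciferase read.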
PI4K2A block: blocks human PI4K2A kinase activity; Q9BTU6; purified PI4K2A, ADP-Glo luminescence, 1 h; active compounds read low; activity change, negative = inhibition, % at 76.9 µM; 0.13% of 420,000 active; AID 1346378; in the data active = activity change below about -50%; inconclusive = mostly about -30% to -49%;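 also: -100% = wells without enzyme as full effect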
Target sequence (Q9BTU6 whole entry, looked up): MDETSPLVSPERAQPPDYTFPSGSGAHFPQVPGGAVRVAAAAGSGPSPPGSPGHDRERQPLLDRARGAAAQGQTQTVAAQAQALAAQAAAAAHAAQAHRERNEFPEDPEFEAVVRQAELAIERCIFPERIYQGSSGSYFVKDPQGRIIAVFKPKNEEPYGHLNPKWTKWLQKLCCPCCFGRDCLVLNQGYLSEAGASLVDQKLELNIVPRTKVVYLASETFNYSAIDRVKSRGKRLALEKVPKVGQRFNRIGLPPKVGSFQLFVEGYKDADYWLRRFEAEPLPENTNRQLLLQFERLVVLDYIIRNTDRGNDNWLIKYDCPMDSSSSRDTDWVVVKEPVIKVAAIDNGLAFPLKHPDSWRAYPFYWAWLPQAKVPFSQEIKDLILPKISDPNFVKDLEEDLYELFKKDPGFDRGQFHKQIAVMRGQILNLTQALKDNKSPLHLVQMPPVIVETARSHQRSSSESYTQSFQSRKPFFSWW
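PI4K2A activity was measured by ADP-Glo luminescence: enzyme (4 ug/mL stock) and phosphatidylinositol (1.2 mM stock) in Tris pH 7.5/MgCl2/EGTA/Triton X-100 buffer were reacted with ATP (300 microM stock) for one hour at ambient temperature.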
The depositor's hits bear a star; i = inactive; ? = inconclusive; . = not tested or not shown. Rows were chosen to be rich in hits. Some 5.7% of all compounds tested hit in one or more screens of this group. Unless noted, calls follow the shape of the dose curve; as a rule, active = well fitted curve in the direction sought with a large enough effect; inconclusive = small, poorly fitted or top-dose-only effect, or another doubt; inactive = no such curve, though single readings can be large; an effect the other way counts as inactive or inconclusive. Unless noted, % is scaled to controls: 0 for no effect and ±100 for the full control effect.

SMILES	Giardia kill	Nrf2 inh	KB-3-1 cytotox	KB-V1 cytotox	A549 viability	PI4K2A block
CC(C)NC(=O)CCC(=O)N1Cc2ccccc2Oc2ncccc21	.	2.7%	i	?	4.6%	-4.6
COc1ccccc1CNC(=O)N(CCc1c(C)[nH]c2ccccc12)Cc1cccs1	.	.	.	.	.	-0.7
COc1cc(-c2cc(NC(C)=O)c3ncc(-c4ccc(C(C)=O)cc4)n3c2)cc(OC)c1OC	.	.	?	23.1µM*	.	-10.2
CC(NC(CCc1ccccc1)C(=O)O)C(=O)N1C(=O)N(C)CC1C(=O)O (stereo not drawn)	.	.	.	.	.	-7.7
CC(=O)c1cc2c(cc1NC(=O)Cn1nc(-c3ccc(C)cc3)ccc1=O)OCO2	2.1	-9.7%	23.1µM*	9.2µM*	-11.8%	-0.7
Cc1ccc(N2CCN(C(=O)CNS(=O)(=O)c3ccc(Br)s3)CC2C)cc1 (stereo not drawn)	15.4	?	?	2.31µM*	-6.4%	-5.7
CCOc1ccc(NC(=O)c2nc(S(=O)(=O)Cc3ccc(F)cc3)ncc2Cl)cc1	.	.	i	?	.	.
CCOC(=O)N1CCN(CC(O)COc2ccc(OC)cc2C(C)(C)C)CC1 (stereo not drawn)	20.3	4.5%	i	3.66µM*	0.2%	-3.8
CC(=O)N1CCN(C(=O)CCn2nnc3ccccc32)CC1	.	.	.	.	.	-3.0
Cc1ccccc1N1CCN(C2=Nc3ccccc3Sc3ccccc32)CC1	.	.	.	.	.	-0.8
COCCNC(=O)c1cc2c(=O)n3cccc(C)c3nc2n1C	5.1	-6.2%	3.26µM*	5.8µM*	2.7%	-9.1
CC1CCC(NC(=O)C2c3ccccc3C(=O)N2Cc2cccs2)CC1 (stereo not drawn)	7.9	-4.8%	i	3.66µM*	-25.2%	1.0
Cc1nn(-c2ccccc2)c(C)c1-c1nnc(-c2c(C)nn(-c3ccccc3)c2C)o1	-4.7	?	i	9.2µM*	-0.8%	-2.8
COC(=O)[C@H](C(C)C)N1CCc2nnn(Cc3ccc(C)cc3)c2-c2cc(F)ccc2S1(=O)=O	.	.	.	.	.	1.8
CC1=C(C(=O)OCc2ccc3c(c2)OCO3)C(c2ccc(Cl)cc2)NC(=O)N1 (stereo not drawn)	-4.0	7.31µM*	?	11.6µM*	?	-2.0
O=C(O)c1ccccc1OC1=NS(=O)(=O)c2ccccc21	.	13.8%	?	i	-2.0%	.
c1ccc(C[n+]2c(-c3ccccc3)csc2Nc2ccccc2)cc1	4.3	-17.3%	20.6µM*	16.4µM*	-4.7%	-0.7
O=C(C1CCCCC1)N1CC(=O)N2CCCc3ccccc3C2C1 (stereo not drawn)	.	.	.	.	.	-2.0
COc1ccc(S(=O)(=O)N(C)C)cc1NC(=O)c1ccc(OCC2CCCO2)cc1 (stereo not drawn)	.	.	i	i	.	-5.2
Brc1ccc(-c2csc(N3CCC(c4nn[nH]n4)CC3)n2)cc1	.	.	.	.	.	5.9
COc1ccc(OC)c2c1C(=O)c1ccccc1C2=O	-17.1	-24.2%	i	i	-14.5%	-0.7
COc1cc2cc(-c3ccc(OC)c(OC)c3C)nc(N)c2cc1OC	-26.7	?	?	6.51µM*	0.7%	15.6
O=[N+]([O-])c1cc(CN2CCCC2)c2cccnc2c1O	10.4	-6.7%	?	5.8µM*	-18.5%	-16.7
O=C(Nc1ccc2oc(-c3ccccc3)nc2c1)c1ccco1	1.9	?	i	23.1µM*	-4.7%	-1.0
CCc1nnc(NC(=O)CSc2nc3c([nH]c4ccccc43)c(=O)n2-c2ccc(Cl)cc2)s1	.	.	i	i	-6.4%	-5.9
SMILES	Giardia kill	Nrf2 inh	KB-3-1 cytotox	KB-V1 cytotox	A549 viability	PI4K2A block
O=C(CSc1nnc(-c2cccs2)n1-c1ccccc1)N1CCCc2ccccc21	11.5	?	i	16.4µM*	-19.5%	-1.2
CCc1ccc(OC(C)C(=O)N2CCC(c3nc4ccccc4s3)CC2)cc1 (stereo not drawn)	.	18.4µM*	?	14.6µM*	-22.3%	-1.2
CC1(C)CC(=O)N(CC(=O)N2CCN(c3cccc(Cl)c3Cl)CC2)c2ccccc2S1(=O)=O	.	.	.	.	.	-4.9
Cc1ccc(C(=O)N/C(=C/c2ccc(-c3cc(C(F)(F)F)ccc3Cl)o2)C(=O)NCc2cccnc2)cc1	-0.1	?	?	9.2µM*	-13.6%	-1.3
COc1ccc(OCC(=O)OCc2cc(=O)n3nc(C4CC4)sc3n2)cc1	.	?	i	i	8.0%	0.1
O=C(CN1C(=O)C2CCCCN2C(=O)c2ccccc21)N1CCCC1 (stereo not drawn)	.	.	.	.	.	3.8
